Results filed as inconclusive are left out. Activity calls are given as the source filed them. Calls follow the shape of the dose curve; as a rule, active = well fitted cell-killing curve with a large enough effect; inconclusive = small, poorly fitted or top-dose-only effect; inactive = flat fitted curve, though single readings scatter.
Assay: HBEC Cell Viability Secondary Assay for qHTS Assay for Epigenetic Modulators
Settings: HBEC normal bronchial cells viability, ATP luminescence, 72 h
From the text: NIH Molecular Libraries Screening Centers Network [MLSCN] NIH Chemical Genomics Center [NCGC] MLSCN Grant: 1 X01 MH079860-01 Assay Provider: Elisabeth D. Martinez, University of Texas SW Medical Center NCGC Assay Overview: This secondary assay characterizes selected actives identified in the qHTS of the Locus Derepression (LDR) assay (PubChem AID 1865). The LDR assay detects the derepression of a GFP reporter that is stably integrated in a region of the genome of murine c127i mammary cells that is presumably silenced. Compounds that cause derepression of the locus to express GFP are identified by enumerating GFP positive cells using a laser-scanning microplate cytometer. […] Cell viability was measured using a luminescence-based detection reagent that measures cellular ATP levels.
NCGC Assay Protocol Summary HBEC cells were seeded at 125 cells/5 uL/well in white, solid bottom, 1536 well plates (Greiner). […] Plates were incubated 72 hours at 37deg C and 5% CO2, then 3.5 uL/well CellTiter-Glo(R) (Promega) detection reagent was added, plates were incubated at ambient temperature for 10 minutes and luminescence was measured by a ViewLux (Perkin Elmer) reader. […] A quantitative high-throughput screen identifies potential epigenetic modulators of gene expression. […] A quantitative high-throughput screen identifies potential epigenetic modulators of gene expression. […]

In the case of `COc1ccc(OC)c(N2C(=O)NC(=O)/C(=C\c3ccc([N+](=O)[O-])s3)C2=O)c1`, the Potency is reported as 28.1 µM (active).
With `O=C1NC(=O)N(CCc2ccc(F)cc2)C(=O)/C1=C/C=C/c1ccccc1` the Potency was 7.91 µM (active).

— PubChem BioAssay AID493066 (National Center for Advancing Translational Sciences (NCATS), 2011)
